Compounds with a hit are over-represented: about 1.5% of the library has one in this group of screens.
LANA DNA inh = inhibitors of KSHV LANA C-terminal domain DNA binding; 340,000 tested, 0.078% active; inhibition, % at 9 µM; MBP-C-LANA/FAM-LBS DNA binding, fluorescence polarization; AID 504423;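 active = highest replicate inhibition at or above 60% at 9 µM, even if other replicates fall short; inactive = all replicates below 60% inhibition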;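 note: 0% = neutral control wells and 100% = 4 µM acridine orange control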
LANA-H2B inh = blocks KSHV LANA binding to histone H2A/H2B. cell-free LANA-H2A/H2B peptide, fluorescence polarization. Q9QR71. inhibition, % (no concentration beside the values). AID 2629. 320,000 tested, 0.6% active; in the data active = inhibition mostly above about 10%, no sharp cut-off; inactive = mostly below about 6.7%
GLD-1 RNA inh = GLD-1-TGE RNA interaction inhibition (C. elegans); Q17339; purified GLD-1 + fluorescein TGE RNA, fluorescence polarization; inhibition, % at 5.96 µM; 320,000 tested, 0.44% active;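 active = percent inhibition above a per-plate cutoff, the plate mean of test compounds plus 3 SD, cut at about 30% in these data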;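 note: 0% = DMSO wells with GLD-1 and probe and 100% = wells lacking GLD-1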
EBV gp42 inh = EBV gp42 inhibition | inhibition, % (tested at 21.74 µM) | Fluorescence polarization binding assay, mP read-out | Q1HVG2 | AID 1085 | 220,000 tested, 0.42% active; in the data active = inhibition above about 50%
Keap1-Nrf2 PPI = Keap1-Nrf2 (human) interaction inhibition | 340,000 tested, 0.15% active | Keap1 Kelch-Nrf2 peptide fluorescence polarization, 1536-well | inhibition, % at 9.4 µM | Q14145; in the data active = inhibition above about 12%;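 note: human Keap1 Kelch domain with fluorescein labeled Nrf2 9mer peptide probe; 0% = neutral control wells and 100% = peptide positive control; higher means more block of Keap1 binding to Nrf2 peptide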
Target sequence (Q14145 whole entry, looked up, the tested form may be a part): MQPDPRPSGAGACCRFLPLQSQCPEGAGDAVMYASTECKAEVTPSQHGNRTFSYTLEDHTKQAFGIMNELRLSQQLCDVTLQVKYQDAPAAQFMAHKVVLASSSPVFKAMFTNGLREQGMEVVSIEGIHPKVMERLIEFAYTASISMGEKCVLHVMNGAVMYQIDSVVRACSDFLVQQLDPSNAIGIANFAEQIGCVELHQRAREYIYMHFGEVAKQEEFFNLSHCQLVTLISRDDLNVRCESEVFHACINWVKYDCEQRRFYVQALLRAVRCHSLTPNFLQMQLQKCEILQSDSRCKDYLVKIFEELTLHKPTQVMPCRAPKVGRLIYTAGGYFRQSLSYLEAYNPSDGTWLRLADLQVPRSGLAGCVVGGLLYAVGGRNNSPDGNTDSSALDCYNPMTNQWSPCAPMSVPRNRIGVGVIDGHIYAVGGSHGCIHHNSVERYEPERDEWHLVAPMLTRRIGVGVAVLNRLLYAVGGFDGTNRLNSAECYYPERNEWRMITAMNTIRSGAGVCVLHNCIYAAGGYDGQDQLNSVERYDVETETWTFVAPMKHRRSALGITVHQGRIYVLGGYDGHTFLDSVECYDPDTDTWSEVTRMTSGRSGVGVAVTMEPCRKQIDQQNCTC
E coli Lon inh = inhibits E. coli Lon protease | 360,000 tested, 0.42% active | AID 602123 | purified E. coli Lon protease, fluorescence polarization | inhibition, % at 7.94 µM | P0A9M0; in the data active = inhibition above about 13%, passing the limit was not always enough;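 note: 0% = enzyme with probe and DMSO and 100% = no enzyme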
Numbers without * were called inactive.

`CCn1c(O)c(/C=N/N=C/c2ccccc2)c2ccc(C3=NNC(=O)CC3)cc21` gave LANA DNA inh 7.4, LANA-H2B inh -8.2, GLD-1 RNA inh -30.2, EBV gp42 inh 59.6*, Keap1-Nrf2 PPI 2.2 and E coli Lon inh -79.4.
`CCN(CC)S(=O)(=O)c1cccc(NC(=O)COC(=O)C2CC3C=CC2C3)c1` (stereo unspecified) gave LANA DNA inh -0.6, LANA-H2B inh -1.9, GLD-1 RNA inh 5.0, EBV gp42 inh 3.7, Keap1-Nrf2 PPI -0.8 and E coli Lon inh -8.4.
CC(=O)N1CCc2c(sc(NC(=O)c3ccc([N+](=O)[O-])o3)c2C(N)=O)C1 was read as E coli Lon inh 1.6.
`Cc1ccc(C(=O)N2CCCC(CCC(=O)N3CCN(c4ccccn4)CC3)C2)cn1` (stereo unspecified) gave LANA DNA inh -0.2, LANA-H2B inh 10.5*, GLD-1 RNA inh 3.4, Keap1-Nrf2 PPI -1.1 and E coli Lon inh 7.3.
CCOC(=O)CN1C(=O)C(=O)N(Cc2c(F)cccc2Cl)C1=O was read as LANA DNA inh -0.8, LANA-H2B inh 3.0, GLD-1 RNA inh -2.4, Keap1-Nrf2 PPI 0.8 and E coli Lon inh 6.7.
`CCCCOc1ccc(C(=O)O)cc1` gave LANA DNA inh -2.0, LANA-H2B inh 5.0, GLD-1 RNA inh -1.3, EBV gp42 inh -15.8, Keap1-Nrf2 PPI -3.4 and E coli Lon inh -6.8.
For CCOC(=O)C1=C(Cc2ccc(OC)cc2)C(=O)c2ccccc2C1=O the results were LANA DNA inh 0.1, EBV gp42 inh 10.3, Keap1-Nrf2 PPI -7.9 and E coli Lon inh 28.4*.
For Cc1nc2nc(-c3cccs3)cn2nc1C the results were LANA DNA inh 3.7, LANA-H2B inh -1.6, GLD-1 RNA inh 72.4*, EBV gp42 inh 68.4*, Keap1-Nrf2 PPI -5.5 and E coli Lon inh 11.8.
For CC(C)COc1ccc(C(=O)N/C(=C/c2cccc([N+](=O)[O-])c2)C(=O)O)cc1 the results were LANA DNA inh 0.6, LANA-H2B inh 2.8, GLD-1 RNA inh -0.9, EBV gp42 inh -11.3, Keap1-Nrf2 PPI -0.7 and E coli Lon inh 1.0.
`Cc1ccc(N(C)S(=O)(=O)c2ccc(-c3ccc(=O)[nH]n3)s2)cc1C` gave LANA DNA inh 0.6, LANA-H2B inh 3.3, GLD-1 RNA inh -5.3, Keap1-Nrf2 PPI -1.3 and E coli Lon inh -6.5.
Screening CC[C@]12c3[nH]c4ccccc4c3CCN1C(=O)C(CC(=O)NCC13CC4CC(CC(C4)C1)C3)C[C@@H]2C(=O)N1CCN(C(=O)C2CC2)CC1 (stereo partly specified) returned LANA DNA inh -1.8, LANA-H2B inh active, GLD-1 RNA inh -0.2, Keap1-Nrf2 PPI -3.7 and E coli Lon inh 0.8.
For CCOC(=O)c1c(C)nc2c(c1-c1cc(OC)ccc1OC)C(=O)c1ccccc1-2 the results were LANA DNA inh 0.6, LANA-H2B inh 0.6, GLD-1 RNA inh -1.0, EBV gp42 inh -7.4, Keap1-Nrf2 PPI -4.0 and E coli Lon inh -14.1.
COc1ccc(Cl)cc1C(=O)N1CCN(Cc2ccc3c(c2)OCO3)CC1 was read as LANA DNA inh -1.7, LANA-H2B inh 14.3*, GLD-1 RNA inh 11.1, Keap1-Nrf2 PPI -3.4 and E coli Lon inh 1.4.
Screening COc1cccc(COC(=O)C2CCN(S(=O)(=O)c3ccc(C)cc3C)CC2)c1OC returned LANA DNA inh -2.7, LANA-H2B inh 27.3*, GLD-1 RNA inh -4.4, Keap1-Nrf2 PPI 0.1 and E coli Lon inh 4.2.
CCOc1ccc2c(c1)c1nc3ccccc3nc1n2C was read as LANA DNA inh 14.9, LANA-H2B inh 38.9*, Keap1-Nrf2 PPI -59.9 and E coli Lon inh 18.1.
`CCCNC(=O)c1cc(-c2ccc(OC)cc2)on1` gave LANA DNA inh 2.1, LANA-H2B inh -2.3, GLD-1 RNA inh 5.7, EBV gp42 inh -1.1, Keap1-Nrf2 PPI -6.4 and E coli Lon inh -3.1.
COC(=O)c1cc(NC(=O)c2cccc(C(F)(F)F)c2)c(=O)oc1C was read as LANA DNA inh -0.1, LANA-H2B inh 1.2, GLD-1 RNA inh 3.0, EBV gp42 inh -1.6, Keap1-Nrf2 PPI -4.7 and E coli Lon inh -4.2.
N=c1c(S(=O)(=O)c2ccc(Cl)cc2)cc2c(=O)n3ccccc3nc2n1C1CCCCC1 was read as LANA DNA inh 10.9, LANA-H2B inh 2.9, GLD-1 RNA inh -1.3, Keap1-Nrf2 PPI 24.6* and E coli Lon inh -6.6.
O=C(/C=C/c1ccc(Br)o1)Nc1nccs1 was read as LANA DNA inh 2.9, LANA-H2B inh 19.1*, GLD-1 RNA inh 4.2, EBV gp42 inh -6.0, Keap1-Nrf2 PPI -4.2 and E coli Lon inh -3.9.

Screening data as filed in PubChem BioAssay.
